Assay results: PubChem BioAssay (NCI)
Compounds without any hit were thinned out: in the full panel of roughly 79,000, 15% have a hit. Rule as the data show it: active = growth inhibition above about 70%; inactive = the rest.

Experiments:
[1] = NCI Yeast Anticancer Drug Screen. Data for the rad50 strain (AID 155);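 also: 0% = growth of vehicle-only cultures of the same strain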; conditions: S. cerevisiae rad50 strain growth inhibition; at 50.0 µM; stronger effect = higher value
Procedure, shortened: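 Genetically altered yeast (DNA repair pathway); compound treatment; growth inhibition vs vehicle ctrl.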

[2] = NCI Yeast Anticancer Drug Screen. Data for the mec2-1 strain (AID 157); conditions: S. cerevisiae mec2-1 strain, at 50.0 µM, stronger effect = higher value
Procedure, shortened: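 Cells of the genetically defined mec2-1 yeast strain are incubated with test compound. Inhibition of growth is calculated against vehicle-treated controls.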

[3] = NCI Yeast Anticancer Drug Screen. Data for the sgs1 mgt1 strain (AID 161);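 also: 0% = growth of cultures given vehicle only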; conditions: S. cerevisiae sgs1 mgt1 strain, at 50.0 µM, stronger effect = higher value
Procedure, shortened: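 Genetically altered yeast, compound exposure, growth inhibition relative to vehicle.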

[4] = NCI Yeast Anticancer Drug Screen. Data for the cln2 rad14 strain (AID 165);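 also: 0% = growth equal to vehicle treated cultures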; conditions: S. cerevisiae cln2 rad14 strain, at 50.0 µM, stronger effect = higher value
Procedure, shortened: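 The screen exposed genetically defined yeast (cln2 rad14) to test compounds and scored growth inhibition relative to vehicle-treated controls.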

[5] = NCI Yeast Anticancer Drug Screen. Data for the bub3 strain (AID 167); conditions: S. cerevisiae bub3 mutant strain, at 50.0 µM, stronger effect = higher value
Procedure, shortened: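 Yeast carrying a defined mutation is treated with each compound, and growth is compared with that of vehicle-exposed cells to give inhibition.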

[6] = NCI Yeast Anticancer Drug Screen. Data for the mlh1 rad18 strain (AID 175); conditions: S. cerevisiae mlh1 rad18 strain growth inhibition; at 50.0 µM; stronger effect = higher value
Procedure, shortened: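 Compound-treated yeast growth, normalised to vehicle controls. Strain bears defined DNA repair mutations.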

Measured: growth inhibition

Cc1ccccc1C(=O)OC1CCCCC1
inactive: [1] 9.2% | [2] -13.1% | [3] -9.65% | [4] -39.5% | [5] 9.8% | [6] 5.7%

Cc1nc(/N=C(/N)N(C)C)[nH]c(=O)c1C
inactive: [1] 1.7% | [2] -27.6% | [3] -11.6% | [4] 3.7% | [5] 4.05% | [6] 19.9%

Cc1cc(=O)oc2c1ccc1occc(=O)c12
inactive: [1] -16.6% | [2] 10.4% | [3] -10.3% | [4] 4.95% | [5] 11.9% | [6] -11%

CCOC(=O)c1nc2ccccc2nc1Nc1ccc(OC)c(OC)c1
inactive: [1] -30.2% | [2] -31.5% | [3] -15.9% | [4] -15.6% | [5] -16.6% | [6] -19.3%

COC(=O)C1CC2(C(=O)OC)CC(C(=O)OC)(CC(C(=O)OC)C2=O)C1=O (stereo not given)
inactive: [1] 9.55% | [2] -0.15% | [3] 14.1% | [4] 11.9% | [5] 18.5% | [6] 3.55%

O=C(O)CCC(NC(=O)/C(=C/c1ccccc1)NC(=O)c1ccccc1)C(=O)O (stereo not given)
inactive: [1] 4.8% | [2] 6.55% | [3] 31% | [4] 8.75% | [5] 18.2% | [6] -10.4%

CCCCn1c(CCC)nc([N+](=O)[O-])c1Sc1ncn[nH]1
inactive: [1] -4.15% | [2] 6.15% | [3] -28.4% | [4] -1% | [5] -20.2% | [6] 8.6%

COc1ccc(C#CC(=O)O)c(OC)c1
inactive: [1] -3.15% | [2] -2.1% | [3] 22.9% | [4] -30.6% | [5] -5.45% | [6] -9%

CN(Cc1cnc2nc(N)nc(N)c2n1)c1ccc(C(=O)NC(CCC(=O)NC(CCC(=O)O)C(=O)O)C(=O)O)cc1 (stereo not given)
inactive: [1] 34.7% | [2] 20.6% | [3] 32.8% | [4] 13.5% | [5] 33.5% | [6] 36.2%

O=c1ccocc1OC1OC(CO)C(O)C(O)C1O (stereo not given)
inactive: [1] -3.95% | [2] -26.4% | [3] -21.1% | [4] -1.35% | [5] -32.3% | [6] -23.1%

O=[N+]([O-])c1ccccc1C1SCc2nc3ccccc3n21 (stereo not given)
inactive: [1] 25.2% | [2] 10.2% | [3] 31.8% | [4] 30.5% | [5] 44.5% | [6] 12.3%

COc1ccc(C(=O)Nc2ccccc2)cc1
inactive: [1] 7.45% | [2] 8.7% | [3] -0.3% | [4] 6.25% | [5] -1.2% | [6] -4.65%

O=C(CN1CCCCC1)NC(=O)N/N=C\c1ccco1
inactive: [1] 0.1% | [2] 3% | [3] 6.1% | [4] -59% | [5] -0.15% | [6] 13.8%

CCC/C=C(/C=N/Nc1ccc([N+](=O)[O-])cc1[N+](=O)[O-])CC
inactive: [1] 16.4% | [2] -10.7% | [3] -7.8% | [4] 32.6% | [5] 0.75% | [6] 4.05%

CC(=O)N=C1N(/C=C2\C(=O)Oc3ccccc3C2=O)C(=O)/C(=C/c2ccc3c(c2)OCO3)N1C
inactive: [1] 21.6% | [2] -5.55% | [3] 5.25% | [4] 9.4% | [5] -6.35% | [6] 10.5%

CC(=O)CC(=O)NCc1ccc2c(c1)OCO2
inactive: [1] -17.4% | [2] -9.2% | [3] -16.3% | [4] 3.75% | [5] -15.1% | [6] -11.8%

Clc1cccc(Cl)c1C(Nc1ncccn1)Nc1ncccn1
inactive: [1] 12.2% | [2] 14.8% | [3] 12.1% | [4] -16.4% | [5] 9.6% | [6] 20.4%

CCOC(=O)c1ccc(NC(=O)Oc2cc(C)c(Cl)c(C)c2)cc1
inactive: [1] 7.8% | [2] -3.4% | [3] 2.65% | [4] 6.35% | [5] 14.9% | [6] -3.65%

O=[N+]([O-])c1ccc(N/N=C/c2ccccn2)nc1
inactive: [1] 8.1% | [2] -6.1% | [3] 10.1% | [4] -7.7% | [5] 6% | [6] 5.4%

CCCCCCNC(=O)C1=C(C)NC(C)=C(C(=O)NCCCCCC)C1
inactive: [1] 4.9% | [2] 1.35% | [3] -6.4% | [4] -24.9% | [5] 6.8% | [6] -42.2%
